ST2 inh = blocks human ST2 binding to IL-33; Q01638; AID 1259354; AlphaLISA ST2-Fc/biotin-IL-33 interaction, 1 h; 2.3% of 78,000 active; inhibition, % for hits at 17 µM; in the data active means inhibition above about 30%
Target sequence (Q01638 whole entry, looked up): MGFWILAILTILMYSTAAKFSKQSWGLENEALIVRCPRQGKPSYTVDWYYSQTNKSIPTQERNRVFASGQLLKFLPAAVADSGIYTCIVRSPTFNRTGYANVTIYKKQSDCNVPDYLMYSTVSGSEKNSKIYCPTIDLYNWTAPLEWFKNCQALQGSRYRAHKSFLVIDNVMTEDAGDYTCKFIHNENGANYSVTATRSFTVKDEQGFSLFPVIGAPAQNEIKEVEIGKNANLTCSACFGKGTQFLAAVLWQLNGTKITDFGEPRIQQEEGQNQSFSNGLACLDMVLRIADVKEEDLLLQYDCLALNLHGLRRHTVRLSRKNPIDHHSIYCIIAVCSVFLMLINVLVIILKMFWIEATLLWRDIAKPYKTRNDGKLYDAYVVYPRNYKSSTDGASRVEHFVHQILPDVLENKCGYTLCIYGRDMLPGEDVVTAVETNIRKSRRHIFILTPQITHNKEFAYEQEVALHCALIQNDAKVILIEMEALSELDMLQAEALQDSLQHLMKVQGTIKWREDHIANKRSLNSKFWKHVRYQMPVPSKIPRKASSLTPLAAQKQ
The depositor's hits bear a star; i = inactive; ! = not confirmed by another sample. This excerpt belongs to a sample that is enriched for hits.

SMILES	ST2 inh
O=[N+]([O-])c1ccc(N2CCN(S(=O)(=O)c3ccccc3)CC2)cc1NCC1CCCO1 (stereo not drawn)	i
Cc1ccccc1Cn1c(-c2ccccc2F)nc2ccccc2c1=O	i
Cc1ccc(C)c(OC(C)C(=O)NCCNS(C)(=O)=O)c1 (stereo not drawn)	i
CSc1nc(C2CC2)cc(-c2ccco2)c1C#N	i
CNC(=O)CN1C(=O)/C(=C\c2ccc(C(F)(F)F)cc2)Sc2ccccc21	i
C=CCN(C(=O)c1cnn(CCC)c1C)C1CCS(=O)(=O)C1 (stereo not drawn)	i
CS(=O)(=O)N(CC(=O)Nc1ccccc1C(=O)O)c1cccc(Br)c1	i
N#CCC(N)=Nc1sc2c(c1C#N)CCCC2	i
CCSc1nc(-c2ccccc2)ccc1C#N	i
Ic1ccc(-c2csc(Nc3ccc4c(c3)OCO4)n2)cc1	i
Cc1ccc(Oc2ccc(C(F)(F)F)cc2NC(=O)c2cccnc2)cc1	i
CCCOc1ccc(C(=O)Nc2ccccc2[N+](=O)[O-])cc1	39.0%*
COC(=O)C1=C(NC(=O)c2cc(C)cc(C)c2)CCS1	50.0%*
CCc1nc2oc(C(=O)c3ccc(Cl)cc3)c(N)c2c2c1COC(C)(C)C2	i
CCOc1ccc(NC(=O)c2cccc(S(=O)(=O)N3CCCCCC3)c2)cc1	i
CCOc1cc(C(=O)Nc2cc(-c3nc4ncccc4o3)ccc2C)cc(OCC)c1OCC	37.0%*
COc1ccc2c(c1)C(C)=CC(C)(C)N2	42.0%*
CCC(=O)Nc1ccc(-c2csc(N)n2)cc1	i
O=C1CCC(=O)N(O)CCCCCNC(=O)CCC(=O)N(O)CCOCCNC(=O)CCC(=O)N(O)CCCCCN1	i
C=C(C)COc1ccccc1C(=O)N1CCc2[nH]cnc2C1c1ccccn1 (stereo not drawn)	i
CCc1ccc(CN2CCSCC2)cc1	i
CCCCc1ncc(CN2CCC3(CC2)C(=O)NCCN3C)[nH]1	i
N#Cc1cc2[nH]c3ccccc3c2n(-c2ccc([N+](=O)[O-])cc2)c1=N	34.0%*!
O=C(CSc1nnc2c(n1)[nH]c1ccccc12)c1ccc(Cl)cc1	32.0%*
N#C/C(=C\c1cccs1)c1nc(-c2ccc(Cl)c(Cl)c2)cs1	i
SMILES	ST2 inh
COc1ccc(CN2CCN(c3ncccn3)CC2)cc1C	i
Cc1ccc(NC(=O)C2CCN(c3ccc(-c4cccs4)nn3)CC2)cc1	i
CC(C)Nc1ccc(-c2cc(N)nc3[nH]ccc23)nn1	i
COc1ccc(Cc2n[nH]c(=O)c3ccccc23)cc1OC	i
O=C(c1ccc(S(=O)(=O)N2CCCC2)cc1)N1CCN=C1SCc1ccc(Cl)cc1	i
O=c1[nH]nc(Cc2cccnc2)n1Cc1cccs1	i
c1ccc(-c2nnc(SCC3CCOCO3)n2-c2ccccc2)cc1 (stereo not drawn)	31.0%*
O=C(/C=C/c1ccc(-c2ccc([N+](=O)[O-])cc2Cl)o1)c1ccco1	i
COc1ccc2oc(C(=O)c3ccccc3)c(N)c2c1	35.0%*
CCCCOC(=O)C1=C(C)Nc2nnnn2C1c1cccs1 (stereo not drawn)	i
CC(C)Cc1cn(CC2CCCN(C(=O)C3=CC(=O)CC(C)(C)O3)C2)nn1 (stereo not drawn)	i
CC1=C(C(=O)Nc2ccccc2)C(c2cccnc2)n2nc(SCc3ccccc3)nc2N1 (stereo not drawn)	i
Cc1ccccc1C(=O)N(C(C)C)C(C)C	i
CCN(CC)c1ccc(N=Cc2cccc(OC)c2O)cc1	94.0%*
Cc1[nH]nc(-c2ccc(O)c(O)c2O)c1Oc1ccccc1	42.0%*
CCSc1sc(SC#N)cc1SC#N	47.0%*
O=C(CCOc1ccccc1)N1CC[C@H]2[C@H](CCCN2C(=O)Cc2ccc(F)c(F)c2F)C1	i
Cc1ccc(CNCc2cccnc2N2CCCC(O)C2)o1 (stereo not drawn)	i
COc1ccc(C2=NN(S(=O)(=O)c3ccccc3)C(c3ccc(Br)cc3)C2)cc1 (stereo not drawn)	i
N#Cc1nc(COc2ccc(Cl)cc2)oc1N1CCCCC1	73.0%*
O=[N+]([O-])c1cccc(N=Cc2ccc(Br)c([N+](=O)[O-])c2)c1	i
COc1ccc(C(=O)Nc2ccc(-c3nc4cc(C)ccc4o3)c(O)c2)cc1Cl	30.0%*
O=C(Nc1ccccc1C(F)(F)F)c1cnc2n(c1=O)CCS2	i
CN(C)CCN1C(=O)C2C3c4ccccc4C(c4ccccc43)C2C1=O (stereo not drawn)	i
COc1ccc(C2CC(c3ccccc3)=NN2S(=O)(=O)c2ccccc2)cc1 (stereo not drawn)	i
SMILES	ST2 inh
O=C(CN1CCN(Cc2cccc(Cl)c2)C1=O)NCCN1CCOCC1	i
O=[N+]([O-])c1cccc([C@H]2NCC[C@@]3(O)CCCC[C@H]23)c1	i
CCC1Oc2ccccc2N(CC(=O)NCCCN2CCOCC2)C1=O (stereo not drawn)	i
Fc1ccc(Nc2nc(-c3ccc(Cl)cc3)cs2)cc1	i
Cc1ccc(N2C(=O)S/C(=C\c3ccc(O)cc3)C2=O)cc1	i
COC(=O)c1cc(S(=O)(=O)Nc2ccccc2OC)c(Cl)cc1Cl	i
Cc1ccccc1OCCCCN1CCCCC1	i
COc1ccc2c(c1)sc(=NC(=O)CSCC(=O)N1CCCc3ccccc31)n2C	i
COc1cccc(C(=O)Nc2cc(C)ccc2OCc2cc(=O)n3oc(C)cc3n2)c1	i
O=C1NC(=O)/C(=C\c2ccc(-c3cccc(C(=O)O)c3)o2)S1	i
COc1cc(C2C(C(=O)Nc3ccc(C)cn3)=C(C)NC3=C2C(=O)CCC3)cc(OC)c1OC (stereo not drawn)	i
CCN(CC)CCNC(=O)c1sc2ccccc2c1Cl	i
CCC1CCCCN1S(=O)(=O)c1ccc2[nH]c(=O)cc(C(=O)NC3CC3)c2c1 (stereo not drawn)	i
COc1ccccc1-c1cc2n(C)c(C)c(CCC(=O)Nc3ccc(F)cc3)c(=O)n2n1	i
COCCCNC(=O)CN1C(=O)/C(=C\c2ccc(Cl)cc2)Sc2ccccc21	i
COc1cc(/C=C2/SC(=Nc3ccccc3)NC2=O)ccc1OCC#N	32.0%*
Cc1nc2ccccc2nc1-c1ccc([N+](=O)[O-])cc1	i
O=C(O)CC1(CC(=O)N[C@H]2CO[C@H]3[C@@H]2OC[C@@H]3Nc2nccc(-c3ccc(-c4ccccc4)cc3)n2)CCCC1	i
Cc1ccc(-c2csc(/C(C#N)=C/c3ccc(Br)o3)n2)c(C)c1	60.0%*
CCN1CCN(S(=O)(=O)c2cccc3nonc23)CC1	i
Cc1nc(C)c(CN2CCC(CNS(C)(=O)=O)C2)s1 (stereo not drawn)	i
CCC(C)c1ccccc1OCCCCN1CCCC1 (stereo not drawn)	i
O=C1C(Br)=C(Br)C(=O)c2ccccc21	i
CCOc1ccccc1Nc1cc(C)nc2ccc(OC)cc12	i
COc1ccc(C(=O)CN2C3=NCCN3c3ccccc32)cc1OC	i
CCN(CCCNC(=O)c1cc2cc3ccc(OC)cc3nc2s1)c1ccccc1	31.0%*
Cc1[nH]n(-c2ccccc2)c(=O)c1C=Nc1ccc([N+](=O)[O-])cc1Cl	i
CCSc1nc(CC(=O)NCc2c(F)cccc2F)cs1	i
CCN(CC)C(=O)C1CCCN(Cc2nc(C(c3ccccc3)c3ccccc3)no2)C1 (stereo not drawn)	i
CC(Oc1ccc(C=C2C(=O)c3ccccc3C2=O)cc1)C(=O)O (stereo not drawn)	i
